This is an account of results in PubChem BioAssay (NCATS).

Records with an inconclusive call do not appear. A number with no mark means an inactive call. Active and inactive are the calls of the source. Calls follow the shape of the dose curve; as a rule, active = well fitted inhibition curve with a large enough effect; inconclusive = small, poorly fitted or top-dose-only effect; inactive = flat fitted curve, though single readings scatter.
Potency is read from the fitted curve at half-maximal effect.

The nature of this experiment: BET inhibitor-based combinations targeting novel dependencies in MECOM-rearranged (r) AML: AML-191 cell line (AID 2202236; also: nearly all actives have a fitted effect of over 35% in size;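 as to viability (% of control): plate controls were vehicle wells for no effect and wells without cells for full effect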). The conditions noted are these: AML-191 viability, CellTiter-Glo luminescence, 48 h; series mostly up to 46 µM; viability (% of control): at the top concentration. The text has this:
Ecotropic viral insertion site 1 (EVI1) is located on chromosome 3q26.2 as part of the MECOM (MDS and EVI1 complex) locus. Under normal hematopoiesis, EVI1 is a regulator of hematopoietic stem cell maintenance and self-renewal and EVI1 levels decrease as the cells differentiate. In approximately 5-10% of de novo acute myeloid leukemia (AML) EVI1 is aberrantly expressed, including Chromosomal inv(3)(q21;q26.2) or t(3;3)(q21;q26.2) alterations (MECOM-r) that account for about 50% of AML with EVI1 overexpression 31. AMLs with high levels of EVI1 have a poor prognosis and an overall survival time averaging between 10-14 months. EVI1 overexpression confers resistance in leukemia cells, highlighting the need to develop new targeted therapies for EVI1 overexpressing AMLs.
Here, we performed an unbiased chemical drug screening by evaluating the single agent activity of a collection of 2,480 oncology-focused, approved and investigational drugs (NCATS Mechanism Interrogation Plates, MIPE v5.0) against a panel of seven AML cell lines. These included four MECOM-r cell-lines (AML-191, AML-194, UCSD-AML1 and HNT-34) and three non-MECOM-r AMLs (MV4-11, OCI-AML3 and SET-2). Exploiting the mechanistic redundancy built in the library, we identified target-level sensitivities in MECOM-r AML cells and relative activity as compared to other AML subtypes.
A collection of 2480 mechanistically annotated dugs (MIPE v5.0) was used to screen four 3q26.2 rearranged AML cell lines and three non-3q26.2 rearranged AML cell lines. This library purposely exploits redundancy by including multiple inhibitors of key onco-targets, while simultaneously encompassing mechanistic diversity, targeting more than 800 distinct mechanisms of action. Briefly, cells were seeded in 5 uL of growth media using a Multidrop Combi dispenser into 1536 well white polystyrene tissue culture treated plates (Corning) at a density of 500cells/well. For each cell-line, for each of the 2480 drugs in MIPE v5.0 library, an 11-point dose curve was generated via a 1536 pin-tool. Plates were incubated for 48 hr at standard incubator conditions, covered by a stainless steel gasketed lid to prevent evaporation. Cell viability was determined by luminescence based, Cell Titer Glo assay (Promega). In detail, 3 uL of Cell Titer Glo were added to each well and plates were incubated at room temperature for 15 min with a stainless-steel lid in place. Luminescence readings were taken using a Viewlux (PerkinElmer) with a 2 s exposure time per plate. Compound dose-response curves were normalized to DMSO and empty well controls on each plate. Quantitative drug activity data from dose-response curves was determined utilizing area Under the Curve (AUC) and Z-transformed AUC (Z-AUC, a mean-centering transformation applied to each individual cell-line screened).
Take `CCCN1CCO[C@@H]2c3cc(O)ccc3OC[C@H]21`: the “viability (% of control)” value is 98.8%.
Turning to `O=C(N[C@H]1CN2CCC1CC2)c1ccc(Cl)cc1`, the “viability (% of control)” value is 107%.
On to `Cc1[nH]nc2ccc(-c3cncc(OC[C@@H](N)Cc4c[nH]c5ccccc45)c3)cc12`, for which the Potency is 833 nM (active).
With `NC(=O)[C@@H](CC1CC1)[C@@H](CCC(F)(F)F)C(=O)N[C@H]1N=C(c2ccccc2)c2cccc(F)c2NC1=O`, the “viability (% of control)” value was 112%.
With `CNC(=O)c1ccc(N2C(=S)N(c3ccc(C#N)c(C(F)(F)F)c3)C(=O)C23CCC3)cc1F`, the “viability (% of control)” value was 89.9%.
Consider `Cc1[nH]ncc1-c1cc2nc([C@@H]3CC4CCN3CC4)[nH]c(=O)c2s1`, for which the Potency was 8330 nM (active).
For the molecule `CC(C)[C@]12O[C@H]1[C@@H]1O[C@@]13[C@@]1(C)CCC4=C(COC4=O)[C@@H]1C[C@@H]1O[C@@]13C2=O`, the Potency was 83.3 nM (active).
For the molecule `O=c1[nH]c2ccccc2n1CCCN1CCC(n2c(=O)[nH]c3cc(Cl)ccc32)CC1`, the “viability (% of control)” value is 99.8%.
For the molecule `O=P1(NCCCl)OCCCN1CCCl` (stereo not given), the “viability (% of control)” value was 113%.
Same read-out and setting: then `CCc1c(C(=O)C(N)=O)c2c(OCC(=O)O)cccc2n1Cc1ccccc1`, with 102%.
Take `C[C@@H]1O[C@@H](O[C@@H]2C=C3CC[C@@H]4[C@H](CC[C@]5(C)[C@@H](c6ccc(=O)oc6)CC[C@]45O)[C@@]3(C)CC2)[C@H](O)[C@H](O)[C@H]1O`: the Potency was 18.6 nM (active).
For `COC[C@@H](NC(C)=O)C(=O)NCc1ccccc1`, the “viability (% of control)” value is 115%.
Turning to `COc1ccc(C(=O)c2c(C)n(CCN3CCOCC3)c3ccccc23)cc1`, the Potency was 2630 nM (active).
`C#CC1(O)CCC2C3CCC4=CC(=O)CCC4(C)C3CCC21C` (stereo not given): the “viability (% of control)” value was 93.1%.
With `C/C1=C/C[C@@H](/C(C)=C/c2csc(C)n2)OC(=O)C[C@H](O)C(C)(C)C(=O)[C@H](C)[C@@H](O)[C@@H](C)CCC1`, the Potency is 83.3 nM (active).
For the molecule `O=C(O)CNC(=O)C1C(=O)N(C2CCCCC2)C(=O)N(C2CCCCC2)C1=O`, the “viability (% of control)” value was 96.5%.
In the case of `C[C@@H]1CC[C@@]2(OC1)O[C@H]1C[C@H]3[C@@H]4CC=C5C[C@@H](O[C@@H]6O[C@H](CO)[C@@H](O[C@@H]7O[C@@H](C)[C@H](O)[C@@H](O)[C@H]7O)[C@H](O)[C@H]6O[C@@H]6O[C@@H](C)[C@H](O)[C@@H](O)[C@H]6O)CC[C@]5(C)[C@H]4CC[C@]3(C)[C@H]1[C@@H]2C`, the Potency was 5250 nM (active).
Regarding `C[C@]12CC[C@@H]3c4ccc(OC(=O)N(CCCl)CCCl)cc4CC[C@H]3[C@@H]1CC[C@@H]2OP(=O)(O)O`, the “viability (% of control)” value was 105%.
Consider `CCOc1ccccc1-n1c(C(C)N2CCN(C(=O)COc3ccc(Cl)cc3)CC2)nc2ccccc2c1=O` (stereo not given), for which the Potency was 2630 nM (active).
For the molecule `C/C(O)=C(\C#N)C(=O)Nc1cc(Br)ccc1Br`, the “viability (% of control)” value is 104%.
On to `COc1cccc2c1C(=O)c1c(O)c3c(c(O)c1C2=O)C[C@@](O)(C(=O)CO)CC3OC1CC(N2CCOC(OC)C2)C(O)C(C)O1` (stereo not given in full), for which the Potency was 5.3 nM (active).
Still for that read-out and setting: then `CC1(C)C(=O)N(c2ccc(C#N)c(C(F)(F)F)c2)C(=S)N1Cc1ccc(-c2cn[nH]n2)cc1`, with 18600 nM (active); and `N=c1c2c(-c3ccccc3)c(-c3ccccc3)n(Cc3ccccc3)c2ncn1C1CCC(O)CC1` (stereo not given), with 2630 nM (active).
Turning to `CN1C(=O)COc2c(C(=O)NC3CN4CCC3CC4)cc(Cl)cc21` (stereo not given), the “viability (% of control)” value was 103%.
On the same count and under the same terms, then `COc1cc(C(=O)N2CC[C@@H](O)[C@@H](N)C2)cc2nc(-c3cc4ccccc4n3CC3CC3)n(C)c12`, with 81.8%; and `CNCC(O)c1ccc(O)cc1` (stereo not given), with 116%.
As to `O=C(O)C1=CCCN(CCOC(c2ccc(C(F)(F)F)cc2)c2ccc(C(F)(F)F)cc2)C1`, the “viability (% of control)” value was 93.7%.
Take `COc1cc([C@@H]2c3cc4c(cc3[C@@H](O)C3COC(=O)C32)OCO4)cc(OC)c1O` (stereo not given in full): the Potency is 296 nM (active).
As for `CC(C)CC(N(C)C)C1(c2ccc(Cl)cc2)CCC1` (stereo not given), the “viability (% of control)” value is 102%.
On the same count and under the same terms, then `CCOC(=O)Nc1ccc(NCc2ccc(F)cc2)cc1N`, with 95.3%.
On to `Cn1c(CCCCCCC(=O)NO)nc2cc(N(CCCl)CCCl)ccc21`, for which the Potency is 2630 nM (active).
Take `C[C@@H]1O[C@@H](O[C@H]2C[C@@H](O)[C@]3(CO)[C@H]4[C@H](O)C[C@]5(C)[C@@H](C6=CC(=O)OC6)CC[C@]5(O)[C@@H]4CC[C@]3(O)C2)[C@H](O)[C@H](O)[C@H]1O`: the Potency is 83.3 nM (active).
For the molecule `CC(NC(C)(C)C)C(=O)c1cccc(Cl)c1` (stereo not given), the “viability (% of control)” value is 104%.
With `CCCC[N+]1(C)[C@H]2CC(OC(=O)[C@H](CO)c3ccccc3)C[C@H]1[C@H]1O[C@H]12` (stereo not given in full), the “viability (% of control)” value is 107%.
As for `COc1cc2c(cc1F)C(c1ccccc1Cl)=Nc1c(n[nH]c1C)N2`, the Potency was 1660 nM (active).
Consider `Cc1cc(SCc2sc(-c3ccc(C(F)(F)F)c(F)c3)nc2C)ccc1OCC(=O)O`, for which the “viability (% of control)” value was 87.3%.
Same read-out and setting: in the case of `CC1=C2C[C@H]3[C@@H](CC=C4C[C@@H](O)CC[C@@]43C)[C@@H]2CC[C@]12O[C@@H]1C[C@H](C)CN[C@H]1[C@H]2C` it was 105%; in that of `CCOC(=O)c1c(C(C#N)=CN)c2ccc(Cl)c(Cl)c2n1C`, 88.4%.
`CCC1(c2ccc(N)cc2)CCC(=O)NC1=O` (stereo not given): the “viability (% of control)” value was 87.6%.
For the molecule `CN1[C@H]2CC(O)C[C@H]1[C@H]1O[C@H]12` (stereo not given in full), the “viability (% of control)” value was 117%.
